Laboratory results from PubChem BioAssay (Tox21).
Inconclusive results are not listed. Some compounds were tested as several samples or in several runs, with calls that do not always agree. Active and inactive are the calls of the source. Unless noted, the call rests on the fitted dose curve; in most records, active means well fitted curve in the direction sought with a large enough effect in the repeat runs; inconclusive means weak or mixed curves; inactive means no such curve, though single readings can be large; an effect the other way counts as inactive or inconclusive.

How the values were obtained:
[1] = target: Retinoic acid receptor RXR-alpha (Homo sapiens) (UniProt P19793); experiment: qHTS assay to identify small molecule agonists of the RXR signaling pathway (AID 1159527; calls by dose curve; further: nearly all actives have a fitted effect of over 35% in size)
Chain of Retinoic acid receptor RXR-alpha (Homo sapiens) (P19793 whole entry, looked up): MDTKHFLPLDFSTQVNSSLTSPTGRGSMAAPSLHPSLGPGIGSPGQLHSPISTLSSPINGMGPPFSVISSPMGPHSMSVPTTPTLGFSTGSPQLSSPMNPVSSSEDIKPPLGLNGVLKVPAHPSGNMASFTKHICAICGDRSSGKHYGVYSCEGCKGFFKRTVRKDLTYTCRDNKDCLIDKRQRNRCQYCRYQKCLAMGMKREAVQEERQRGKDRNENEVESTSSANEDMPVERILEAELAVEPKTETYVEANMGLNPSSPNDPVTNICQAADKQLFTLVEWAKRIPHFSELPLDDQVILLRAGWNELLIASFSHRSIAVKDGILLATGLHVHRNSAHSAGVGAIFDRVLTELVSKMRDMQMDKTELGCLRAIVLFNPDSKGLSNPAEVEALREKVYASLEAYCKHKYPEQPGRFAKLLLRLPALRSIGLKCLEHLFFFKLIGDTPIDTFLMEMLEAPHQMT
Method in brief: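 GeneBLAzer RXR-alpha-UAS-bla HEK 293T cells in 2% charcoal-stripped FBS medium were exposed to compounds for 16 hr at 37 C in agonist mode. Beta-lactamase reporter read as 460/530 nm FRET ratio after 2 hr substrate loading.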

[2] = qHTS assay to identify small molecule agonists of the RXR signaling pathway - cell viability counter screen (AID 1159529); further: series mostly up to about 77 µM; nearly all actives have a fitted effect of over 50% in size
Method in brief: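 RXR-alpha-UAS-bla HEK 293T cells in medium with 2% charcoal-stripped FBS were pre-incubated 5 hr, then compound-treated 16 hr at 37 C. Viability was read by CellTiter-Glo luminescence in the same wells as the beta-lactamase assay, with tetraoctyl ammonium bromide as positive control.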

[3] = qHTS assay to identify small molecule antagonists of the retinoid acid receptor (RAR) signaling pathway - cell viability counter screen (AID 1159551); further: nearly all actives have a fitted effect of over 35% in size
Method in brief: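 Retinol-stimulated (1 uM final) C3RL4 cells, compound 6 h, 37 C; readout CellTiter-Glo luminescence (ATP) after 30 min RT incubation.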

[4] = qHTS assay to identify small molecule antagonists of the retinoic acid receptor (RAR) signaling pathway (AID 1159552; further: nearly all actives have a fitted effect of over 50% in size)
Method in brief: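 Retinol signaling pathway inhibitors screened in C3RL4 RARE-luciferase reporter cells seeded overnight at 37 C, then compounds added with 1 uM (final) retinol as pathway substrate. After 6 hr at 37 C, luciferase luminescence read after 30 min at room temperature.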

[5] = qHTS assay to identify small molecule agonists of the retinoic acid receptor (RAR) signaling pathway (AID 1159553); further: potency means the concentration at half of the fitted maximal effect
Method in brief: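 Reporter readout comes from luciferase under RARE control in C3RL4 cells; compound exposure lasts 6 hr at 37 C in 5% CO2, and luminescence is recorded following a 30 min room-temperature incubation with reagent.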

[6] = qHTS assay to identify small molecule antagonists of the estrogen related receptor (ERR) signaling pathway from Tox21 library - cell viability counter screen (AID 1224834); further: nearly all actives have a fitted effect of over 30% in size; further: potency means the concentration at half of the fitted maximal effect
Method in brief: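 After 17.5 h of compound exposure at 37 C, ERR cells are incubated with CellTiter-Fluor for 30 min and fluorescence intensity serves as the viability measure.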

[7] = target: Luciferin 4-monooxygenase (Photinus pyralis) (UniProt P08659); experiment: qHTS assay to identify small molecule inhibitors of firefly luciferase (AID 1224835); further: nearly all actives have a fitted effect of over 25% in size; further: potency means the concentration at half of the fitted maximal effect
Chain of Luciferin 4-monooxygenase (Photinus pyralis) (P08659 whole entry, looked up): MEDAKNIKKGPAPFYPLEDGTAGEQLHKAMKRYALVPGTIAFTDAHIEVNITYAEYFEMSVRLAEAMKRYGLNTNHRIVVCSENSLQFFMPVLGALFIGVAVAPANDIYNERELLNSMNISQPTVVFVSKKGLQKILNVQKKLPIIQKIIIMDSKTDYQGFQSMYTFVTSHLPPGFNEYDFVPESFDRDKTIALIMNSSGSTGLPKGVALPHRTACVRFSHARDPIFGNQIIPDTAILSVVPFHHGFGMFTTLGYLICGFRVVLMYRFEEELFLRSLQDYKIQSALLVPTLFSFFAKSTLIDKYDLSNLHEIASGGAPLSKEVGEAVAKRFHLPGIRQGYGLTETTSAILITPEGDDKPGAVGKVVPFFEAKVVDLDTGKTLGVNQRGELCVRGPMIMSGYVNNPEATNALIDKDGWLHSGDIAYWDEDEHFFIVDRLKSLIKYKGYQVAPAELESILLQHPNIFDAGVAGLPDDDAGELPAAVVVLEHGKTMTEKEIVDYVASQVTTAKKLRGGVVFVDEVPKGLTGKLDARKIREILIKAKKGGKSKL
Method in brief: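 Quantitative HTS format; KM concentrations of both substrates. Purified P. pyralis FLuc activity quantified from luminescence images.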

[8] = qHTS assay to identify small molecule agonists of the constitutive androstane receptor (CAR) signaling pathway - cell viability counter screen (AID 1224836); further: series mostly up to about 92 µM; nearly all actives have a fitted effect of over 45% in size
Method in brief: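 HepG2 cells stably carrying hCAR and a CYP2B6-2.2kb reporter; 15-concentration compounds plus PK11195 (final 0.75 uM), 23 hr at 37 C/5% CO2. Viability read by CellTiter-Fluor fluorescence.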

[9] = qHTS assay to identify small molecule antagonists of the constitutive androstane receptor (CAR) signaling pathway - cell viability counter screen (AID 1224837); further: series mostly up to about 92 µM; nearly all actives have a fitted effect of over 45% in size
Method in brief: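 Counter screen run in HepG2-CYP2B6-hCAR cells: 4 hr settle, compound titration (15 concentrations) with 50 nM CITCO, 23 hr at 37 C/5% CO2, CellTiter-Fluor fluorescence.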

[10] = target: Nuclear receptor subfamily 1 group I member 3 (Homo sapiens) (UniProt Q14994); experiment: qHTS assay to identify small molecule antagonists of the constitutive androstane receptor (CAR) signaling pathway (AID 1224838);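 further: HepG2 cells stably expressing hCAR with CYP2B6 luciferase reporter stimulated by CITCO; nearly all actives have a fitted effect of over 40% in size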
Chain of Nuclear receptor subfamily 1 group I member 3 (Homo sapiens) (Q14994 whole entry, looked up): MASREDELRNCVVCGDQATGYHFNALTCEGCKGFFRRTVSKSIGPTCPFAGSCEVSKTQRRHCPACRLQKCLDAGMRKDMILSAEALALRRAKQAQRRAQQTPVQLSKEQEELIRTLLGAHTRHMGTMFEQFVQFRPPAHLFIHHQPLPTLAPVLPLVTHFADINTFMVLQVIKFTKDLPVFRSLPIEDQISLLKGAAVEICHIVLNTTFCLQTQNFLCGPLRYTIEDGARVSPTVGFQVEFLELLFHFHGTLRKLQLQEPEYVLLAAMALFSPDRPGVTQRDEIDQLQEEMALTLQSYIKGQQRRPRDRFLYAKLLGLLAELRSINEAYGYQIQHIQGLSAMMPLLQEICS
Method in brief: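 Cell line: HepG2 double-stable for hCAR and CYP2B6-2.2kb reporter. Agonist: CITCO, 50 nM final. Compounds: 15 concentrations, 24 h, 37 C. Detection: ONE-Glo luminescence.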

[11] = target: Nuclear receptor subfamily 1 group I member 3 (Homo sapiens) (UniProt Q14994); experiment: qHTS assay to identify small molecule agonists of the constitutive androstane receptor (CAR) signaling pathway (AID 1224839); further: nearly all actives have a fitted effect of over 15% in size; further: potency means the concentration at half of the fitted maximal effect
Method in brief: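 HepG2 cells stably co-transfected with hCAR and a CYP2B6-2.2kb luciferase reporter; compounds at 15 concentrations with 0.75 uM PK11195 present. After 24 hr at 37 C, luciferase read by ONE-Glo luminescence.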

[12] = qHTS assay to identify small molecule antagonists of the estrogen related receptor signaling pathway with the pleiotropic PPARgamma coactivator (PGC) from Tox21 10K library - cell viability counter screen (AID 1224840; active means well fitted cell-killing curve with a large enough effect in the repeat runs, not every such curve was filed as active; further: nearly all actives have a fitted effect of over 40% in size)
Method in brief: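 Following seeding of 2,000 PGC/ERR cells/well and 6 hours' incubation, test compounds were delivered in DMSO. The plates then sat 17.5 hours at 37 C before a fluorogenic live-cell protease reagent (CellTiter-Fluor) was read after 30 min.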

[13] = qHTS assay to identify small molecule agonists of the estrogen related receptor signaling pathway with the pleiotropic PPARgamma coactivator (PGC) from Tox21 10K library (AID 1224842); further: nearly all actives have a fitted effect of over 15% in size
Method in brief: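 PGC/ERR reporter cells (NTP line) were seeded 2,000 per well, rested 6 h at 37 C/5% CO2, then pin-dosed with compounds in DMSO for 18 h at 37 C; luciferase read by One-Glo luminescence after 30 min at room temperature.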

[14] = qHTS assay to identify small molecule antagonists of the estrogen related receptor signaling pathway with the pleiotropic PPARgamma coactivator (PGC) from Tox21 10K library (AID 1224841; call rule not given here; further: series mostly up to about 92 µM; actives are mostly falling curves and most rising ones were filed inactive; nearly all actives have a fitted effect of over 50% in size)
Method in brief: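 qHTS antagonist format: PGC/ERR cells, 2k/well, compound in DMSO by pin transfer after 6 h attachment, 18 h treatment at 37 C, One-Glo luminescence read at 30 min.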

Measured: Potency

CCC(C)(C)C(=O)O
not listed: [13] | [14]
inactive: all other assays above

O=C(O)CO
not listed: [10] | [13] | [14]
inactive: all other assays above

CN1C(CSCC(F)(F)F)Nc2cc(Cl)c(S(N)(=O)=O)cc2S1(=O)=O (configuration not stated)
not listed: [14]
inactive: all other assays above

COc1cc(S(=O)(=O)Nc2ccccc2)c(OC)cc1N
not listed: [11] | [13] | [14]
inactive: all other assays above

Nc1ccc(S(=O)(=O)NCc2ccccc2)cc1
not listed: [13] | [14]
inactive: all other assays above

CC(C)(C)C(O)/C=C/c1ccc2c(c1)OCO2 (configuration not stated)
active: [5] 29.8 µM | [7] 24.5 µM
not listed: [11] | [13] | [14]
inactive: all other assays above

O=C1OC(=O)c2c(Br)c(Br)c(Br)c(Br)c21
not listed: [13] | [14]
inactive: all other assays above

CNC1CCCN(c2c(F)cc3c(=O)c(C(=O)O)cn(C4CC4)c3c2OC)C1 (configuration not stated)
not listed: [13] | [14]
inactive: all other assays above

COc1ccc2nc(S(=O)Cc3ncc(C)c(OC)c3C)[nH]c2c1 (configuration not stated)
active: [5] 67.8 µM
31.3 µM (active) and inactive: [7]
60.4 µM (active) and inactive: [11]
53.8 µM (active) and inactive: [6]
not listed: [13] | [14]
inactive: all other assays above

COC(OC)OC
not listed: [13] | [14]
inactive: all other assays above

CC(=O)N[C@@H](Cc1ccc(O)cc1)C(=O)O
inactive: all assays above
